High-throughput results as filed in PubChem BioAssay.
KB-3-1 cytotox: qHTS assay for MDR1-selective chemotherapeutics: Primary screen using the parental adenocarcinoma cell KB-3-1; KB-3-1 viability, CellTiter-Glo ATP luminescence, 72 h; Potency, µM (titrated, usually from 46.1 µM), usual class: cytotoxic; actives 1.4% (n = 400,000); AID 1347075, 2019; further: on the % scale 0 is the no-effect control and ±100 the full control effect; nearly all actives have a fitted effect of over 60% in size
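KB-3-1 cells, DMEM (no phenol red) + 10% FBS; compound by pin transfer, 72 h, 37 °C. Readout: CellTiter-Glo luminescence after 10 min. Data normalized, curve-fitted.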
TGFb inhibitor: qHTS for Inhibitors of TGF-b | actives 1.2% (n = 410,000) | HepG2 CAGA-GFP TGF-b/SMAD3 reporter, GFP fluorescence, 18 h; TGF-beta stimulated, 500 pg/mL final | Potency, µM (doses to about 46.1 µM), for the others: at the top dose activity, negative = inhibition, most hits filed as inhibitors | AID 588855, 2011; further: on the % scale 0 is the no-effect control and ±100 the full control effect; nearly all actives have a fitted effect of over 65% in size
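Inhibition of TGF-beta-driven CAGA-GFP reporter expression in HEPG2 cells is measured by cellular GFP fluorescence after 18 h stimulation with 500 pg/mL recombinant TGF-beta in 1% FBS medium at 37 degrees C.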
ATXN2 expr inh: Primary qHTS for Inhibitors of ATXN expression; HEK-293 ATXN2-luciferase reporter, luminescence, 24 h; Potency, µM (titrated, usually from 57 µM), inactives show at the top dose activity change, negative = inhibition, usual class: inhibitors; actives 0.72% (n = 360,000); further: on the % scale 0 is the no-effect control and ±100 the full control effect; nearly all actives have a fitted effect of over 55% in size
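qHTS (up to 57 uM final) was run with 24 h compound exposure of reporter cells at 37 °C. Each well was multiplexed: SteadyGlo luminescence measured ATXN2-luciferase expression after a fluorogenic Gly-Phe-AFC viability readout (25 uM final).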
KB-V1 cytotox: qHTS assay for MDR1-selective chemotherapeutics: Primary screen using the drug-selected MDR subline cells KB-V1. AID 1347076, 2019. Potency, µM (doses to about 46.1 µM), hits mostly cytotoxic. actives 3.4% (n = 400,000). KB-V1 MDR cells viability, CellTiter-Glo, 72 h; further: on the % scale 0 is the no-effect control and ±100 the full control effect; nearly all actives have a fitted effect of over 60% in size
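Cells of the MDR subline KB-V1 are plated, dosed with compound at multiple concentrations, and incubated 72 h at 37 degrees C; CellTiter-Glo is then added and luminescence read after 10 min.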
S2 tox: Viability Counterscreen for Primary qHTS for Inhibitors of ATXN expression. Potency, µM (titrated, usually from 56.7 µM), most hits filed as cytotoxic. actives 0.49% (n = 400,000). S2 cells (HEK-293 line with an ATXN2-luciferase reporter) viability, CellTiter-Fluor protease fluorescence, 24 h. AID 651635, 2014; further: nearly all actives have a fitted effect of over 40% in size
HepG2 viability: qHTS for Inhibitors of TGF-b: Cytotox Counterscreen. HepG2 CAGA-GFP viability, ATP luminescence, 18 h. Potency, µM (top dose mostly 46.1 µM), inactives show at the highest dose activity change, negative = cytotoxicity, hits mostly cytotoxic. actives 0.76% (n = 410,000)
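CellTiter-Glo luminescence gave cytotoxicity after 18 hours at 37 degrees C. The cells were HepG2 CAGA-GFP in 1% FBS DMEM, stimulated with 500 pg/mL TGF-beta after compound addition. %Activity was normalised to no-cell wells (complete cell-killing) and DMSO (no toxicity), and curves were fitted and classified.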
* = called active by the depositor; i = inactive; ? = inconclusive; . = not tested or not shown; [ ] = another dose, or the depositor's remark. Sampled rows, rich in hits. Any-hit rate of the full collection: about 5.9%. The call rests on the fitted dose curve; in most records, active means well fitted curve in the direction sought with a large enough effect; inconclusive means small, poorly fitted or top-dose-only effect, or another doubt; inactive means no such curve, though single readings can be large; an effect the other way counts as inactive or inconclusive. Potency means the concentration at half of the fitted maximal effect.

SMILES	KB-3-1 cytotox	TGFb inhibitor	ATXN2 expr inh	KB-V1 cytotox	S2 tox	HepG2 viability
CCC(=O)c1ccc(OCC(=O)N(CC)CC(=O)Nc2ccccc2OC)cc1	i	-29%	0%	16µM*	i	7%
CCCC(=O)C1=C(c2ccc(C)cc2)N(C(=O)CCC)n2cnnc2S1	.	?	.	.	.	20µM*
CCn1nc(C)c(CN2CCCCC2C(=O)Nc2ccc(Oc3cccnc3)cc2)c1C (stereo not drawn)	i	-2%	-14%	?	i	-20%
Cc1ccc(S(=O)(=O)N2CCc3cc(C(=O)NCCc4ccccc4)ccc32)cc1	i	?	2%	i	i	-8%
COc1ccccc1NC(=O)CN1CCN(c2ccc(F)cc2)CC1	i	-20%	-18%	i	i	-5%
COc1ccc(NC(C)=O)cc1NC(=O)c1cccc(S(=O)(=O)N2CCN(Cc3ccccc3)CC2)c1	i	0%	3%	16µM*	i	-3%
COc1cc(/C=C(\C#N)c2nc3ccc(C)cc3[nH]2)cc([N+](=O)[O-])c1O	i	?	37%	i	18µM*	-3%
c1nc(CCO[C@H]2CCCCO2)cc2cc3c(cc12)OCO3	i	10%	11µM*	i	i	-15%
Cc1cc(Nc2cccc(Cl)c2)nc2ccc(NC(=O)c3cncc(Br)c3)cc12	?	?	?	?	.	-39%
COc1ccc(NC(=O)C2CCCN(c3nnc(C)c4c(C)n(-c5ccccc5)nc34)C2)cc1Cl (stereo not drawn)	i	16µM*	13µM*	i	11µM*	18µM*
CC(=O)c1cc2c(cc1NC(=O)c1cc(C)nn1-c1ccccc1)OCO2	5.8µM*	-7%	-8%	i	i	6%
Cc1cccc(-c2nc(CN3CCCC(C(=O)NCCc4ccc(Cl)cc4)C3)c(C)o2)c1 (stereo not drawn)	?	-23%	?	i	?	-21%
COc1ccc(S(=O)(=O)N2CCCN(CC(=O)Nc3ccccc3F)CC2)cc1	i	-5%	-9%	9.2µM*	i	9%
COc1cccc(-c2cc(NC=O)c3ncc(-c4cc(OC)c(OC)c(OC)c4)n3c2)c1	1µM*	?	-29%	2.1µM*	?	-9%
CCN(CC)C(=O)Cn1cc(SCC(=O)Nc2ccccc2C)c2ccccc21	i	?	-6%	i	i	-23%
O=c1oc2ccccc2cc1-c1cn2cc(Cc3ccccc3F)sc2n1	?	16%	20%	i	?	1%
Cc1nc(N2CCN(Cc3ccccc3)CC2)nc2c1C(=O)CCC2	?	?	-7%	18µM*	i	8%
CC(=O)CSc1ccc(-c2nc3ccccc3[nH]2)cn1	?	-1%	-29%	9.2µM*	i	10µM*
COC(=O)c1cc(CSc2nc3ccccc3[nH]2)oc1C	21µM*	-37%	18%	2.9µM*	i	-6%
O=C(c1cc(-c2cccnc2)nc2ccccc12)N1CCCc2ccccc21	?	-13%	-6%[11.3 µM]	?	i	0%
Cc1cccc(N(CC(=O)NCCSCc2ccc(Cl)cc2)S(C)(=O)=O)c1C	i	-20%	?	i	i	-39%
O=C(N/N=C/c1cccs1)c1cccc2cc[nH]c12	i	3%	52%	21µM*	i	-27%
NC1(Cc2ccc(Cl)cc2)CCN(c2ncnc3[nH]ccc23)CC1	.	.	27µM*	.	.	.
Cc1ncc2c(c1CNS(=O)(=O)N(C)C)CCN(C(=O)/C=C/c1ccccc1F)C2	.	.	.	.	i	.
CCOCc1c(C(=O)Nc2ccc3nc(N4CCOCC4)sc3c2)oc2ccccc12	?	-24%	-23%	21µM*	i	-39%
SMILES	KB-3-1 cytotox	TGFb inhibitor	ATXN2 expr inh	KB-V1 cytotox	S2 tox	HepG2 viability
O=C(C[n+]1cccc(Br)c1)c1ccc(Br)cc1	i	?	.	i	.	-53%
Fc1ccc(-n2cc(CNCCc3ccccn3)c(-c3ccccc3Cl)n2)cc1	?	8%	-22%	21µM*	i	4%
CCOc1cc(/C=N/NC(=O)Cc2ccc(C(F)(F)F)cc2[N+](=O)[O-])c(Br)cc1OC	i	-9%	?	i	?	-10%
CCOC(=O)c1cccc(NS(=O)(=O)c2ccc(-c3coc(C)n3)cc2)c1	i	-18%	-12%	i	i	-14%
Cc1nnc(SCc2cc(=O)n3c(C)cccc3n2)s1	.	-16%	.	.	.	-18%
C=CCn1c(=O)c(C(=O)NCCc2ccccc2)c(O)c2ccccc21	i	-26%	-9%	21µM*	i	-20%
CCOC(=O)c1sc(NC(=O)c2ccc(OC(C)=O)cc2)nc1C	?	0%	38%	10µM*	i	-75%
NC(=O)c1cc(Cc2ccccc2)sc1NC(=O)c1ccco1	?	-1%	91%	9.2µM*	i	-4%
Cc1ccccc1CSc1nc2[nH]ncc2c(=O)[nH]1	i	8%	.	i	i	-24%
c1ccc(C[C@H]2CN=C(Nc3ccccc3)N2CC2CCCC2)cc1	i	.	-9%	?	i	.
Nc1ccc(C(=O)OCC(=O)Nc2ccc3c(c2)OCO3)cc1[N+](=O)[O-]	i	?	1%	i	i	-15%
CCN(CC)S(=O)(=O)c1ccc(Oc2ccc(S(=O)(=O)N(CC)CC)cc2)cc1	?	-10%	?	2.3µM*	i	-20%
CC1(C)CC(=O)C(=Cc2cn(-c3ccccc3)nc2-c2ccccc2)C(=O)C1	i	-1%	.	?	?	11%
CC(C)(C)SCCNC(=O)CN(c1ccc(F)c(Cl)c1)S(C)(=O)=O	i	-8%	0%	18µM*	i	-7%
CCC(C)n1c(=N)c(C(=O)NC2CCCCC2)cc2c(=O)n3ccccc3nc21 (stereo not drawn)	i	-3%	-5%	i	.	1%
